# Assay results: PubChem BioAssay AID1159580 (chemical genetic matrix, 2015)
# Where “and” joins values, the source holds several entries; their conditions need not be identical. Identical values can stand only once. The campaign covered roughly 5,500 compounds. About 2,000 (36%) were called active. Roughly 18% stayed inconclusive and do not appear here. The list shows a part of the results. A number with no mark means an inactive call. Cut-off read from the data, not from the text of the source: active = normalized growth mostly below about 0.91 (no sharp cut-off); inconclusive = no clear call, values can overlap the other calls; inactive = mostly above about 0.92.
# Assay: chemical genetic growth profiling, strain panel (AID 1159580);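 note: tested at 20 µM; growth read once vehicle control cultures reached saturation at 30 °C; 1 = growth at the plate median or of vehicle wells; lower values mean less growth of the strain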
# Conditions: S. cerevisiae deletion strains, growth OD
structure (smiles),measurement,setting,value
COc1ccc(-c2cc(=O)c3cc(OC)ccc3o2)cc1,normalized growth,"locus YAL013W, strain DEP1, hits give low values",0.982
same,normalized growth,"locus YAL021C, strain ccr4, hits give low values",0.964
same,normalized growth,"locus YAL026C, strain drs2, hits give low values",0.922
same,normalized growth,"locus YAL030W, strain snc1, hits give low values",0.928 (active)
same,normalized growth,"locus YBL061C, strain skt5, hits give low values",0.937
same,normalized growth,"locus YBR009C, strain hhf1, hits give low values",0.902 (active)
same,normalized growth,"locus YBR021W, strain FUR4, hits give low values",0.908
same,normalized growth,"locus YBR023C, strain chs3, hits give low values",0.916
same,normalized growth,"locus YBR171W, strain sec66, hits give low values",0.95
same,normalized growth,"locus YBR229C, strain ROT2, hits give low values",0.999
same,normalized growth,"locus YBR231C, strain swc5, hits give low values",0.939
same,normalized growth,"locus YBR279W, strain paf1, hits give low values",0.944
same,normalized growth,"locus YCL011C, strain gbp2, hits give low values",0.887 (active)
same,normalized growth,"locus YCL016C, strain dcc1, hits give low values",0.944
same,normalized growth,"locus YCL029C, strain bik1, hits give low values",0.987
same,normalized growth,"locus YCL061C, strain MRC1, hits give low values",0.96
same,normalized growth,"locus YCL069W, strain vba3, hits give low values",0.945
same,normalized growth,"locus YCR088W, strain abp1, hits give low values",0.94
same,normalized growth,"locus YDL005C, strain med2, hits give low values",0.949
same,normalized growth,"locus YDL035C, strain GPR1, hits give low values",0.977
same,normalized growth,"locus YDL040C, strain nat1, hits give low values",0.95
same,normalized growth,"locus YDL074C, strain BRE1, hits give low values",0.918
same,normalized growth,"locus YDL101C, strain DUN1, hits give low values",0.983
same,normalized growth,"locus YDL134C, strain PPH21, hits give low values",1.04
same,normalized growth,"locus YDL185W, strain tfp1, hits give low values",0.946
same,normalized growth,"locus YDL192W, strain arf1, hits give low values",0.978
same,normalized growth,"locus YDR001C, strain nth1, hits give low values",0.942
same,normalized growth,"locus YDR069C, strain doa4, hits give low values",0.948
same,normalized growth,"locus YDR101C, strain arx1, hits give low values",0.946
same,normalized growth,"locus YDR137W, strain rgp1, hits give low values",0.883
same,normalized growth,"locus YDR150W, strain NUM1, hits give low values",0.983
same,normalized growth,"locus YDR159W, strain sac3, hits give low values",0.925
same,normalized growth,"locus YDR162C, strain NBP2, hits give low values",1.01
same,normalized growth,"locus YDR195W, strain ref2",1.04
same,normalized growth,"locus YDR297W, strain sur2, hits give low values",0.955
same,normalized growth,"locus YDR318W, strain mcm21, hits give low values",1.02
same,normalized growth,"locus YDR334W, strain swr1, hits give low values",0.931
same,normalized growth,"locus YDR335W, strain msn5, hits give low values",0.962
same,normalized growth,"locus YDR388W, hits give low values",1
same,normalized growth,"locus YDR392W, strain spt3, hits give low values",0.571 (active)
same,normalized growth,"locus YDR502C, strain sam2, hits give low values",0.968
same,normalized growth,"locus YEL003W, strain gim4, hits give low values",0.956
same,normalized growth,"locus YEL037C, strain rad23, hits give low values",0.921 (active)
same,normalized growth,"locus YEL061C, strain CIN8 (second series), hits give low values",0.93
same,normalized growth,"locus YEL061C, strain CIN8, hits give low values",1.01
same,normalized growth,"locus YER015W, strain faa2, hits give low values",0.969
same,normalized growth,"locus YER016W, strain bim1, hits give low values",0.954
same,normalized growth,"locus YER110C, hits give low values",0.974
same,normalized growth,"locus YER111C, strain swi4, hits give low values",0.943
same,normalized growth,"locus YER155C, strain BEM2 (second series), hits give low values",0.771 (active)
same,normalized growth,"locus YER155C, strain BEM2, hits give low values",0.985
same,normalized growth,"locus YER167W, strain BCK2, hits give low values",0.997
same,normalized growth,"locus YFR010W, strain ubp6, hits give low values",0.906
same,normalized growth,"locus YGL078C, strain dbp3, hits give low values",0.995
same,normalized growth,"locus YGL086W, strain mad1, hits give low values",0.938
same,normalized growth,"locus YGL167C, strain pmr1, hits give low values",0.924
same,normalized growth,"locus YGL173C, strain kem1, hits give low values",0.947
same,normalized growth,"locus YGL227W, strain vid30, hits give low values",0.947
same,normalized growth,"locus YGL240W, strain doc1, hits give low values",0.892
same,normalized growth,"locus YGL248W, strain PDE1, hits give low values",1.01
same,normalized growth,"locus YGL253W, strain hxk2, hits give low values",0.894 (active)
same,normalized growth,"locus YGR078C, strain PAC10, hits give low values",0.988
same,normalized growth,"locus YGR135W, strain pre9, hits give low values",1.01
same,normalized growth,"locus YGR229C, strain SMI1, hits give low values",0.961
same,normalized growth,"locus YGR252W, strain gcn5, hits give low values",1.04
same,normalized growth,"locus YHR013C, strain ard1, hits give low values",0.972
same,normalized growth,"locus YHR027C, strain rpn1, hits give low values",0.949
same,normalized growth,"locus YHR030C, strain SLT2, hits give low values",0.998 and 0.956
same,normalized growth,"locus YHR079C, strain IRE1 (second series), hits give low values",0.997
same,normalized growth,"locus YHR079C, strain IRE1, hits give low values",0.928
same,normalized growth,"locus YHR094C, strain hxt1, hits give low values",1.01
same,normalized growth,"locus YHR129C, strain ARP1, hits give low values",0.985
same,normalized growth,"locus YHR142W, strain chs7, hits give low values",0.84 (active)
same,normalized growth,"locus YHR200W, strain rpn10, hits give low values",0.985
same,normalized growth,"locus YIL066C, strain RNR3, hits give low values",0.999
same,normalized growth,"locus YIL073C, strain SPO22, hits give low values",0.973
same,normalized growth,"locus YIL125W, strain kgd1, hits give low values",0.99
same,normalized growth,"locus YIR030C, strain dcg1, hits give low values",1.01
same,normalized growth,"locus YJL092W, strain hpr5, hits give low values",0.948
same,normalized growth,"locus YJL095W, strain BCK1 (second series), hits give low values",0.95
same,normalized growth,"locus YJL095W, strain BCK1, hits give low values",0.96 and 0.964
same,normalized growth,"locus YJL115W, strain asf1, hits give low values",0.936
same,normalized growth,"locus YJL129C, strain trk1, hits give low values",0.937
same,normalized growth,"locus YJL134W, strain LCB3, hits give low values",0.996
same,normalized growth,"locus YJL154C, strain vps35, hits give low values",0.942
same,normalized growth,"locus YJL164C, strain tpk1, hits give low values",0.912 (active)
same,normalized growth,"locus YJL166W, strain qcr8, hits give low values",0.913
same,normalized growth,"locus YJL168C, strain set2, hits give low values",1
same,normalized growth,"locus YJL187C, strain SWE1 (second series), hits give low values",0.972
same,normalized growth,"locus YJL187C, strain SWE1, hits give low values",0.948
same,normalized growth,"locus YJR043C, strain POL32, hits give low values",0.966
same,normalized growth,"locus YJR066W, strain TOR1, hits give low values",0.893
same,normalized growth,"locus YKL009W, strain mrt4, hits give low values",0.925
same,normalized growth,"locus YKL068W, hits give low values",1
same,normalized growth,"locus YKL085W, strain MDH1 (second series), hits give low values",0.997
same,normalized growth,"locus YKL085W, strain MDH1, hits give low values",0.997
same,normalized growth,"locus YKL160W, strain elf1, hits give low values",0.939
same,normalized growth,"locus YKL190W, strain CNB1, hits give low values",1
same,normalized growth,"locus YKR001C, strain vps1, hits give low values",0.93
same,normalized growth,"locus YKR026C, strain gcn3, hits give low values",0.942
same,normalized growth,"locus YKR091W, strain srl3, hits give low values",0.96
same,normalized growth,"locus YLL001W, strain dnm1, hits give low values",0.931
same,normalized growth,"locus YLL026W, hits give low values",0.926 (active)
same,normalized growth,"locus YLL041C, strain sdh2, hits give low values",0.96
same,normalized growth,"locus YLR027C, strain aat2, hits give low values",0.925
same,normalized growth,"locus YLR039C, strain RIC1, hits give low values",1.01
same,normalized growth,"locus YLR058C, strain SHM2, hits give low values",0.99
same,normalized growth,"locus YLR102C, strain apc9, hits give low values",0.975
same,normalized growth,"locus YLR113W, strain HOG1, hits give low values",0.981
same,normalized growth,"locus YLR221C, strain rsa3, hits give low values",0.947
same,normalized growth,"locus YLR258W, strain gsy2, hits give low values",0.934
same,normalized growth,"locus YLR262C, strain YPT6 (second series), hits give low values",0.902
same,normalized growth,"locus YLR262C, strain YPT6, hits give low values",1.06
same,normalized growth,"locus YLR268W, strain sec22, hits give low values",0.965
same,normalized growth,"locus YLR320W, strain mms22, hits give low values",0.869 (active)
same,normalized growth,"locus YLR330W, strain CHS5, hits give low values",0.925
same,normalized growth,"locus YLR342W, strain FKS1 (second series), hits give low values",0.975
same,normalized growth,"locus YLR342W, strain FKS1, hits give low values",0.94
same,normalized growth,"locus YLR357W, strain rsc2, hits give low values",0.88
same,normalized growth,"locus YLR370C, strain arc18, hits give low values",0.941
same,normalized growth,"locus YLR371W, strain rom2, hits give low values",0.965
same,normalized growth,"locus YLR384C, strain iki3, hits give low values",0.944
same,normalized growth,"locus YLR418C, strain cdc73, hits give low values",0.943
same,normalized growth,"locus YML016C, strain PPZ1, hits give low values",0.991
same,normalized growth,"locus YML032C, strain rad52, hits give low values",0.997
same,normalized growth,"locus YML120C, strain ndi1, hits give low values",0.946
same,normalized growth,"locus YML124C, strain tub3, hits give low values",1.01
same,normalized growth,"locus YMR058W, strain fet3, hits give low values",0.928
same,normalized growth,"locus YMR078C, strain ctf18, hits give low values",0.982
same,normalized growth,"locus YMR125W, strain sto1, hits give low values",0.927
same,normalized growth,"locus YMR129W, hits give low values",0.949
same,normalized growth,"locus YMR205C, strain PFK2, hits give low values",0.898
same,normalized growth,"locus YMR223W, strain ubp8, hits give low values",1.02
same,normalized growth,"locus YMR231W, strain pep5, hits give low values",0.974
same,normalized growth,"locus YMR307W, strain GAS1, hits give low values",1.06
same,normalized growth,"locus YNL067W, strain RPL9B, hits give low values",0.99
same,normalized growth,"locus YNL071W, strain lat1, hits give low values",0.831 (active)
same,normalized growth,"locus YNL183C, strain NPR1, hits give low values",0.885
same,normalized growth,"locus YNL209W, strain ssb2, hits give low values",0.956
same,normalized growth,"locus YNL233W, strain BNI4, hits give low values",0.914
same,normalized growth,"locus YNL248C, strain rpa49, hits give low values",0.95
same,normalized growth,"locus YNL250W, strain rad50, hits give low values",0.957
same,normalized growth,"locus YNL271C, strain bni1, hits give low values",1.02
same,normalized growth,"locus YNL298W, strain CLA4, hits give low values",0.995
same,normalized growth,"locus YNL307C, strain MCK1, hits give low values",0.987
same,normalized growth,"locus YNL322C, strain KRE1 (second series), hits give low values",0.948
same,normalized growth,"locus YNL322C, strain KRE1, hits give low values",1
same,normalized growth,"locus YNR049C, strain mso1, hits give low values",0.937
same,normalized growth,"locus YNR052C, strain pop2, hits give low values",1.02
same,normalized growth,"locus YOL012C, strain htz1",1.07
same,normalized growth,"locus YOL147C, strain pex11, hits give low values",0.997
same,normalized growth,"locus YOR001W, strain rrp6, hits give low values",0.95
same,normalized growth,"locus YOR061W, strain CKA2, hits give low values",1.01
same,normalized growth,"locus YOR069W, strain VPS5, hits give low values",0.99
same,normalized growth,"locus YOR070C, strain gyp1, hits give low values",0.941
same,normalized growth,"locus YOR080W, strain dia2, hits give low values",0.961
same,normalized growth,"locus YOR083W, strain WHI5, hits give low values",0.954
same,normalized growth,"locus YOR106W, strain vam3, hits give low values",0.905
same,normalized growth,"locus YOR136W, strain idh2, hits give low values",0.988
same,normalized growth,"locus YOR144C, strain elg1, hits give low values",0.997
same,normalized growth,"locus YOR184W, strain ser1, hits give low values",0.979
same,normalized growth,"locus YOR231W, strain MKK1, hits give low values",0.952
same,normalized growth,"locus YOR265W, strain rbl2, hits give low values",0.949
same,normalized growth,"locus YOR270C, strain vph1, hits give low values",0.676 (active)
same,normalized growth,"locus YOR290C, strain snf2, hits give low values",0.849 (active)
same,normalized growth,"locus YOR316C, strain cot1, hits give low values",0.996
same,normalized growth,"locus YPL051W, strain arl3, hits give low values",0.945
same,normalized growth,"locus YPL055C, strain LGE1, hits give low values",0.934
same,normalized growth,"locus YPL078C, strain atp4, hits give low values",0.922
same,normalized growth,"locus YPL106C, strain sse1, hits give low values",0.873
same,normalized growth,"locus YPL240C, strain hsp82, hits give low values",0.972
same,normalized growth,"locus YPL241C, strain CIN2, hits give low values",0.997
same,normalized growth,"locus YPL256C, strain CLN2, hits give low values",0.962
same,normalized growth,"locus YPR119W, strain clb2, hits give low values",1
same,normalized growth,"locus YPR141C, strain kar3, hits give low values",1.02
same,normalized growth,"locus YPR163C, strain tif3, hits give low values",1
same,normalized growth,"locus YPR167C, strain met16, hits give low values",1.02
same,normalized growth,"strain wtn01, hits give low values",0.944
